Values joined by “and” are separate entries in the source; they are usually repeats but may differ in a detail not shown here. Equal values may be shown once. Records with an inconclusive call do not appear. Active and inactive are the calls of the source. Unless noted, the call rests on the fitted dose curve; in most records, active means well fitted curve in the direction sought with a large enough effect; inconclusive means small, poorly fitted or top-dose-only effect, or another doubt; inactive means no such curve, though single readings can be large; an effect the other way counts as inactive or inconclusive.
Experiments:
[1] = Cellular Toxicity (caspase-3) HepG2 (AID 654);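 further: cells exposed to compound for 16 hours before reading; 0% = DMSO alone and 100% = caspase signal from 100 µM tamoxifen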
Procedure, shortened: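 Cells plated 5 hr at 37 °C, compound added, incubated 16 hr at 37 °C. Caspase-Glo 3/7 reagent followed, 20 min at room temperature, then luminescence read. Activation scored as signal increase; AC50 from Hill fit.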

[2] = Cellular Toxicity (caspase-3) HUV-EC-C (AID 656);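 further: 0% = DMSO basal and 100% = 100 µM tamoxifen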
Procedure, shortened: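 Luminescent Caspase-Glo 3/7 readout after 16 h, 37 °C compound exposure of HUV-EC-C endothelial cells, 1000 per well, complete medium. AC50 derived by Hill fitting, with DMSO as baseline and 100 uM tamoxifen as full activation.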

[3] = Cellular Toxicity (caspase-3) SHSY5Y (AID 657)
Procedure, shortened: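 Luminescent Caspase-Glo 3/7 read-out, 1 hr room temperature, follows 16 hours of compound treatment of SH-SY5Y cells at 37 °C. Normalization: DMSO basal, 10 uM staurosporine as 100%; AC50 values from Hill-equation concentration-response fits.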

[4] = Cellular Toxicity (caspase-3) BJ (AID 658);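 further: 0% = DMSO basal and 100% = 10 µM staurosporine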
Procedure, shortened: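 BJ human foreskin fibroblasts, 1000 cells/well, treated 16 hours at 37 °C in complete medium; caspase 3/7 activity by Caspase-Glo luminescence after 1 hr at room temperature. Normalized to DMSO and 10 uM staurosporine; AC50 from Hill fits.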

[5] = Cellular Toxicity (caspase-3) Mesangial (AID 660);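 further: combined caspase 3 and 7 activity read by Caspase-Glo luminescence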
Procedure, shortened: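 Mesangial cells, 1000/well, 5 h settle at 37 °C; compound 16 h, 37 °C; Caspase-Glo 3/7 reagent 20 min RT; luminescence. Norm.: DMSO = 0%, tamoxifen 100 uM = 100%. AC50, Hill fit.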

[6] = Cellular Toxicity (caspase-3) SK-N-SH (AID 661);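 further: 0% = DMSO basal and 100% = 10 µM staurosporine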
Procedure, shortened: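 Human neuroblastoma SK-N-SH, 1500 cells/well, 5 hr pre-incubation, then compound 16 hr, 37 °C. Caspase-Glo 3/7 reagent, 1 hr RT, luminescence. Norm. to DMSO/10 uM staurosporine; Hill-fit AC50.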

[7] = Cellular Toxicity (caspase-3) H-4-II-E (AID 663); settings: Potency: caspase-3 activation;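 further: cells exposed to compound for 16 hr before readout; 0% = DMSO basal and 100% = 100 µM tamoxifen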
Procedure, shortened: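 Rat hepatoma H-4-II-E cells (1500/well) plated 5 hr, then exposed to compound titrations for 16 hr at 37 °C. Caspase-Glo 3/7 luminescence read after 20 min at RT; data normalized to DMSO and 100 uM tamoxifen, AC50 from Hill fits.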

[8] = Cellular Toxicity (caspase-3) N2a (AID 665);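 further: compound exposure lasted 16 h at 37 °C before readout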
Procedure, shortened: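 N2a cells, 1500/well, 5 h settle at 37 °C; cpd 16 h, 37 °C; Caspase-Glo 3/7, 1 h RT; luminescence. Norm: DMSO = 0, 10 uM staurosporine = 100%. AC50, Hill fit.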

[9] = Cell Viability - LYMP2-001 (AID 921);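 further: series mostly up to about 92 µM; 0% = DMSO only and full inhibition = tetraoctylammonium bromide control wells; nearly all actives have a fitted effect of over 70% in size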
Procedure, shortened: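 Cellular ATP loss read by luciferase luminescence after 24 h compound exposure at 37 C in complete medium. LYMP2-001 lymphoblastoid cells, 2500/well; qHTS concentration-response data fitted with Hill equation for AC50.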

[10] = Cell Viability - LYMP1-002 - Assay at 16 hr (AID 948);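 further: 0% = DMSO alone and full effect = 92 µM tetraoctylammonium bromide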
Procedure, shortened: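 ATP luminescence (CellTiter-Glo) was measured after 16 hr compound exposure at 37 C of 2500 lymphoblastoid LYMP1-002 cells per well. Concentration-response curves were fitted with the Hill equation to give AC50.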

[11] = MultiTox-Fluor Cytotoxicity Assay - LYMP1-003 - Dead Cells (AID 961);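 further: 0% = DMSO and 100% = tetraoctylammonium bromide; nearly all actives have a fitted effect of over 70% in size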
Procedure, shortened: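 Acute toxicity is scored as increased dead-cell protease activity in human lymphoblastoid LYMP1-003 cells after 16 h compound exposure in complete culture medium. Activity is normalized to DMSO basal and 15 uM tetraoctylammonium bromide as full response.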

[12] = MultiTox-Fluor Cytotoxicity Assay - LYMP1-003 - Live Cells (AID 962);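 further: 0% = DMSO only and full loss = 92 µM tetraoctylammonium bromide; cytotoxic hits lower the live-cell protease signal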
Procedure, shortened: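 qHTS, 1536-well; 2500 cells/well LYMP1-003; 5 hr 37 C settle; cpd 16 hr 37 C; MultiTox-Fluor reagent 60 min RT; live-cell protease fluor. 405/510; Hill-fit AC50; tetraoctylammonium bromide pos. ctrl.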

[13] = Cell Viability - LYMP2-013 (AID 970);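 further: series mostly up to about 92 µM; 0% = DMSO only and full inhibition = tetraoctylammonium bromide control; nearly all actives have a fitted effect of over 55% in size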
Procedure, shortened: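 qHTS; 2500 lymphoblastoid cells/well; 5 hr 37 C settle; cpd 24 hr 37 C; CellTiter-Glo, 30 min RT; luminescence. AC50 = Hill fit.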

[14] = Cell Viability - LYMP2-023 (AID 975);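 further: cellular ATP measured by luciferase luminescence as viability proxy; series mostly up to about 92 µM; cells exposed to compound for 24 hours at 37 °C; plate controls were DMSO only for no effect and 92 µM tetraoctylammonium bromide control for full effect; nearly all actives have a fitted effect of over 55% in size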
Procedure, shortened: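 2500 cells/well, 5 hr 37 C; cpd 24 hr 37 C; CellTiter-Glo, 30 min RT; luminescence. qHTS conc-response, Hill fit -> AC50. Pos ctrl tetraoctylammonium bromide.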

[15] = Cell Viability - LYMP2-025 (AID 976);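 further: series mostly up to about 92 µM; plate controls were DMSO only for no effect and tetraoctylammonium bromide control for full effect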
Procedure, shortened: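 Seed 2500 LYMP2-025 cells/well; 5 hr at 37 C; add compound; 24 hr at 37 C; add CellTiter-Glo; 30 min RT; read luminescence. AC50 from Hill-modelled concentration-response.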

[16] = Cell Viability - LYMP2-007 (AID 979);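 further: cells exposed to compound for 24 h before reading; 0% = DMSO only and the negative end = 92 µM tetraoctylammonium bromide; nearly all actives have a fitted effect of over 60% in size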
Procedure, shortened: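 Luminescent ATP signal (CellTiter-Glo) serves as the viability read-out after 24 hr compound treatment of lymphoblastoid cells in complete medium at 37 C. Concentration-response data were fitted to the Hill equation to give AC50 values.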

[17] = Cell Viability - LYMP2-008 (AID 980); further: on the % scale 0 is the no-effect control and ±100 the full control effect; nearly all actives have a fitted effect of over 60% in size
Procedure, shortened: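 qHTS, human lymphoblastoid line, 2500 cells/well; 5 hr preincubation, 24 hr compound, 37 C. CellTiter-Glo ATP luminescence. AC50 via Hill equation. Tetraoctylammonium bromide positive control.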

[18] = Cell Viability - LYMP2-026 (AID 989); further: on the % scale 0 is the no-effect control and ±100 the full control effect; nearly all actives have a fitted effect of over 50% in size
Procedure, shortened: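 Luminescent ATP signal (CellTiter-Glo, 30 min room temperature) measures viable lymphoblastoid cells after 24 hr compound treatment at 37 C. Decreased ATP reflects acute toxicity; AC50 values come from Hill-equation modeling.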

[19] = qHTS Assay for Identification of Small Molecule Inducers of Hypoxia Response (AID 2120; active means well fitted curve in the direction sought with a large enough effect in the signal ratio, with a control signal flat, not every such curve was filed as active; the % refers to the signal ratio; further: 0% is about no effect)
Procedure, shortened: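 ME-180 HRE-bla cells plated in Opti-MEM/0.5% dialyzed FBS, rested 4-5 h, then dosed with compound titrations by pin tool. After 17 h at 37 degrees C, CCF4 dye loaded 2.5 h at RT; 460/530 nm ratio gave %Activity and AC50.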

[20] = qHTS assay for cell viability of HEK293 cells (AID 743288); settings: ATP luminescence (CellTiter-Glo), 18 h, hits give low values; further: on the % scale 0 is the no-effect control and ±100 the full control effect; nearly all actives have a fitted effect of over 50% in size
Procedure, shortened: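 Total intracellular ATP, measured with a luciferase-coupled reagent, indicates the number of viable HEK293 cells. Exposure to test chemicals lasts 18 h at 37 C in 1,536-well format at 2,000 cells/well.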

Nc1ccc(-c2ccc(N)cc2)cc1
inactive: outcome [1] | outcome [2] | outcome [3] | outcome [4] | outcome [5] | Potency [6] | Potency [7] | outcome [8] | Potency [9] | outcome [10] | Potency [11] | outcome [12] | Potency [13] | Potency [14] | Potency [15] | Potency [16] | Potency [17] | Potency [18] | Potency [19] | max response [20] 2.98%

CN(C)N=O
inactive: outcome [1] | outcome [2] | outcome [3] | outcome [4] | outcome [5] | Potency [6] | Potency [7] | outcome [8] | Potency [9] | outcome [10] | Potency [11] | outcome [12] | Potency [13] | Potency [14] | Potency [15] | Potency [16] | Potency [17] | Potency [18] | Potency [19] | max response [20] -0.309%

O=c1ccc(=O)[nH][nH]1
inactive: outcome [1] | outcome [2] | outcome [3] | outcome [4] | outcome [5] | Potency [6] | Potency [7] | outcome [8] | Potency [9] | outcome [10] | Potency [11] | outcome [12] | Potency [13] | Potency [14] | Potency [15] | Potency [16] | Potency [17] | Potency [18] | Potency [19] | max response [20] 3.74% and 5.95%

Clc1cc(Cl)c(Cl)c(Cl)c1
inactive: outcome [1] | outcome [2] | outcome [3] | outcome [4] | outcome [5] | Potency [6] | Potency [7] | outcome [8] | Potency [9] | outcome [10] | Potency [11] | outcome [12] | Potency [13] | Potency [14] | Potency [15] | Potency [16] | Potency [17] | Potency [18] | Potency [19] | max response [20] -14.6%

c1ccc2c(c1)CCNC2
inactive: outcome [1] | outcome [2] | outcome [3] | outcome [4] | outcome [5] | Potency [6] | Potency [7] | outcome [8] | Potency [9] | outcome [10] | Potency [11] | outcome [12] | Potency [13] | Potency [14] | Potency [15] | Potency [16] | Potency [17] | Potency [18] | Potency [19] | max response [20] 1.81%

CC(C)(C)c1ccccc1O
inactive: outcome [1] | outcome [2] | outcome [3] | outcome [4] | outcome [5] | Potency [6] | Potency [7] | outcome [8] | Potency [9] | outcome [10] | Potency [11] | outcome [12] | Potency [13] | Potency [14] | Potency [15] | Potency [16] | Potency [17] | Potency [18] | Potency [19] | max response [20] -7.55% and -11.9%

CN(C)C(=O)Nc1cccc(C(F)(F)F)c1
inactive: outcome [1] | outcome [2] | outcome [3] | outcome [4] | outcome [5] | Potency [6] | Potency [7] | outcome [8] | Potency [9] | outcome [10] | Potency [11] | outcome [12] | Potency [13] | Potency [14] | Potency [15] | Potency [16] | Potency [17] | Potency [18] | Potency [19] | max response [20] 3% and -3.2%

O=C(Cc1ccccc1)OCc1ccccc1
inactive: outcome [1] | outcome [2] | outcome [3] | outcome [4] | outcome [5] | Potency [6] | Potency [7] | outcome [8] | Potency [9] | outcome [10] | Potency [11] | outcome [12] | Potency [13] | Potency [14] | Potency [15] | Potency [16] | Potency [17] | Potency [18] | Potency [19] | max response [20] -0.778%

ClC(Br)Br
inactive: outcome [1] | outcome [2] | outcome [3] | outcome [4] | outcome [5] | Potency [6] | Potency [7] | outcome [8] | Potency [9] | outcome [10] | Potency [11] | outcome [12] | Potency [13] | Potency [14] | Potency [15] | Potency [16] | Potency [17] | Potency [18] | Potency [19] | max response [20] 0.132%

c1ccc(NNc2ccccc2)cc1
inactive: outcome [1] | outcome [2] | outcome [3] | outcome [4] | outcome [5] | Potency [6] | Potency [7] | outcome [8] | Potency [9] | outcome [10] | Potency [11] | outcome [12] | Potency [13] | Potency [14] | Potency [15] | Potency [16] | Potency [17] | Potency [18] | Potency [19] | max response [20] 2.88% and -1.77%

O=C(O)CCl
inactive: outcome [1] | outcome [2] | outcome [3] | outcome [4] | outcome [5] | Potency [6] | Potency [7] | outcome [8] | Potency [9] | outcome [10] | Potency [11] | outcome [12] | Potency [13] | Potency [14] | Potency [15] | Potency [16] | Potency [17] | Potency [18] | Potency [19] | max response [20] -4.45%

Cc1ccc2c(c1N)C(=O)c1ccccc1C2=O
inactive: outcome [1] | outcome [2] | outcome [3] | outcome [4] | outcome [5] | Potency [6] | Potency [7] | outcome [8] | Potency [9] | outcome [10] | Potency [11] | outcome [12] | Potency [13] | Potency [14] | Potency [15] | Potency [16] | Potency [17] | Potency [18] | Potency [19] | max response [20] -21.2% and -23%

O=NN1CCCCC1
inactive: outcome [1] | outcome [2] | outcome [3] | outcome [4] | outcome [5] | Potency [6] | Potency [7] | outcome [8] | Potency [9] | outcome [10] | Potency [11] | outcome [12] | Potency [13] | Potency [14] | Potency [15] | Potency [16] | Potency [17] | Potency [18] | Potency [19] | max response [20] -2.6%

C/C=C/C=O
inactive: outcome [1] | outcome [2] | outcome [3] | outcome [4] | outcome [5] | Potency [6] | Potency [7] | outcome [8] | Potency [9] | outcome [10] | Potency [11] | outcome [12] | Potency [13] | Potency [14] | Potency [15] | Potency [16] | Potency [17] | Potency [18] | Potency [19] | max response [20] 5.69%

From PubChem BioAssay (NCATS)
